TDP1 cell CPT – growth inhibition of DT40 Tdp1-/-;hTDP1 cells with camptothecin (screen for TDP1 inhibitors). AID 686979. Potency, µM (top dose mostly 46.2 µM), without a hit: at the highest dose activity change, negative = growth inhibition, hits mostly inhibitors. 12% of 420,000 active. chicken DT40 Tdp1-/-;hTDP1 cells + 20 nM CPT, ATP luminescence, 48 h; note: potency is the fitted concentration of half-maximal effect; % is set by controls: 0 for no effect and ±100 for the full control effect; nearly all actives have a fitted effect of over 55% in size
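Cell growth measured by CellTiter-Glo luminescence after a minimum 48 h, 37 C compound exposure with 20 nM CPT in Tdp1-knockout DT40 cells stably expressing hTDP1, seeded 400/well; qHTS titration format.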
IL1B secr inh – inflammasome signaling inhibition, IL-1 beta readout. THP-1 LPS/ATP IL-1B secretion, AlphaLISA, 16 h; active compounds read low. activity change, % at 57.5 µM. 4.7% of 360,000 active. AID 743279; in the data active = activity change below about -50%; inconclusive = mostly about -30% to -49%; note: % is set by controls: 0 for no effect and ±100 for the full control effect
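THP-1 cells pretreated 1 hr with compounds (up to 57.5 uM final), then stimulated with LPS (250 ng/mL final) plus ATP (1.25 mM final); secreted IL-1B measured by AlphaLISA after 16 hr, decreased signal indicating inhibition.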
MCF10A rereplic – induces DNA re-replication in MCF 10a normal breast cells; MCF 10A DNA re-replication, Hoechst nuclear intensity, 48 h; Potency, µM (titrated, usually from 46.1 µM), for inactives: top-dose activity, positive = re-replication, hits mostly activators; 2.9% of 350,000 active; AID 624296; note: potency is the fitted concentration of half-maximal effect; % of control where 0% means no effect; nearly all actives have a fitted effect of over 50% in size
SW480 rereplic – inducers of DNA re-replication in SW480 colon cancer cells. SW480 DNA re-replication, Hoechst DNA content imaging, 48 h. Potency, µM (top dose mostly 46.1 µM), for inactives: at the top dose re-replication activation, hits mostly activators. 1.8% of 340,000 active. AID 624297; note: potency is the fitted concentration of half-maximal effect; % of control where 0% means no effect; nearly all actives have a fitted effect of over 55% in size
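SW480 cells exposed to compounds for 48 hr at 37 C, 5% CO2, then Hoechst-stained 40 min. Nuclear DNA content imaged by fluorescence scanning (405 nm excitation, 500-530 nm emission); re-replication scored as increased high-intensity nuclei.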
Chronic BCR inh – blocks chronic active B-cell receptor signaling; 0.05% of 340,000 active; ABC-DLBCL IkBa-CBG/CBR reporter, luminescence ratio, 4 h; AID 493014; Potency, µM (top dose mostly 46.1 µM), without a hit: top-dose activity change, negative = inhibition, usual class: inhibitors; active = well fitted inhibition curve with a large enough effect in the signal ratio, with a control signal flat, not every such curve was filed as active; inconclusive = small, poorly fitted or top-dose-only effect, or effect the other way, or a change in a side signal; the % refers to the signal ratio;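 note: potency is the fitted concentration of half-maximal effect; plate controls were basal doxycycline-induced cells for no effect and cells given 10 µM MG132 for full effect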
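TMD8 ABC-DLBCL cells carrying doxycycline-inducible green luciferase fused to IkappaBalpha plus unfused red luciferase were exposed to compounds (up to 46 uM) for 4 hrs at 37C. Activity came from the overlap-corrected green/red luminescence ratio.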
TDP1 cell noCPT – qHTS for Inhibitors of human tyrosyl-DNA phosphodiesterase 1 (TDP1): qHTS in cells in absence of CPT; Potency, µM (doses to about 46.2 µM), without a hit: top-dose activity change, negative = growth inhibition, actives largely listed as inhibitors; 15% of 420,000 active; DT40 Tdp1-/- hTDP1 cells, no CPT, ATP luminescence, 48 h; note: potency is the fitted concentration of half-maximal effect; % is set by controls: 0 for no effect and ±100 for the full control effect; nearly all actives have a fitted effect of over 55% in size
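Camptothecin absent (DMSO only). Human TDP1-complemented DT40 knockout cells, 400 cells/well, 37 °C for minimum 48 hr; ATP measured via CellTiter-Glo, 30 min dark incubation, luminescence.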
The depositor's hits bear a star; u = inconclusive; x = no result given; [ ] = another dose, or the depositor's remark. Shown are actives, neighbours in structure and some others; about 19% of the full set was active somewhere. Unless noted, calls come from the whole dose curve; as a rule, active = well fitted curve in the direction sought with a large enough effect; inconclusive = small, poorly fitted or top-dose-only effect, or another doubt; inactive = no such curve, though single readings can be large; an effect the other way counts as inactive or inconclusive.

SMILES	TDP1 cell CPT	IL1B secr inh	MCF10A rereplic	SW480 rereplic	Chronic BCR inh	TDP1 cell noCPT
CCN(Cc1ccccc1)C(=O)Cn1c(=O)oc2ccccc21	-11%	8	-55%	-1%	u	-25%
CS(=O)(=O)N1Cc2ccccc2-n2nncc2C1	-28%	3	-12%	16%[9.22 µM]	x	-11%
O=[As]O[As]=O (configuration not stated)	x	x	11%	4%	x	x
Clc1ccc(CS[C@@H](Cn2ccnc2)c2ccc(Cl)cc2Cl)cc1	x	x	u	-4%[20.6 µM]	x	x
CCCCn1c(O)c(C(C)=Nc2ccc(OCC)cc2)c(=O)[nH]c1=O	18µM*	16	-6%	-5%[9.22 µM]	1%	23µM*
O=c1oc2ccccc2n1CCCOc1ccccc1	2%	-23	5%	-17%	u	-22%
CC(=O)OC1CCC23C(=O)OC45CCC(C6=CC(=O)OC6)C4(C)CCC2C5CCC3(O)C1 (configuration not stated)	12µM*	x	x	x	x	10µM*
CC12CC[C@H]3[C@@H](CCC4(O)C[C@H](O)CCC34/C=N/NC(=O)c3ccccc3[N+](=O)[O-])C1(O)CCC2C1=CC(=O)OC1 (some centres not stated)	10%	u	16µM*	7%	u	-25%
C=C(C=O)CC1CC(O)[C@]2(C)OC3C[C@@H]4OC5C[C@]6(C)O[C@]7(C)CCC8OC9C[C@]%10(C)OC(/C(C)=C\CO)C(O)CC%10OC9CC(C)C8OC7CC6O[C@]5(C)C/C=C\C4OC3CC2O1 (some centres not stated)	-21%	-2	13%	-2%	0%	u
O=c1c2ccccc2nc(N2CCCC2)n1-c1ccccc1	u	26	17%	1%	u	15µM*
CCCCN1CCS(=O)(=O)N(Cc2ccccc2Br)CC(C(=O)OC)C1 (configuration not stated)	u	-4	u	u	-10%	u
O=P(c1ccccc1)(c1ccccc1)N(c1ccccc1)c1ccccc1	2.9µM*	12	4%	0%	4%	4.6µM*
COC(=O)C1=C(c2ccc(OC)c(OC)c2)C[C@@H]2CC[C@H]1N2C(=O)N1CCC(O)CC1	-10%	11	4%	-47%[9.22 µM]	-6%	-14%
O=C1c2cccc3cccc(c23)C(=O)N1/N=C/c1c(O)n(-c2ccccc2)c(=O)[nH]c1=O	15%	-11	-1%	-2%	1%	5%
CNc1ccc2oc(C[C@H]3O[C@@]4(CC[C@H]3C)O[C@H]([C@H](C)C(=O)c3ccc[nH]3)[C@H](C)C[C@H]4C)nc2c1C(=O)O	0.026µM*	39	4.6µM*	u	-1%	0.18µM*
C[C@@H]1CN(CCCn2c3ccccc3c3ccccc32)C[C@H](C)N1	7.5µM*	x	18%	u	u	8.4µM*
CC1CC(C)(O)CC(C(O)CC2CC(=O)NC(=O)C2)C1=O (configuration not stated)	0.18µM*	-101*	u	u	x	0.18µM*
CCc1cc(-c2cnnn2Cc2ccc3ccccc3c2)ccc1-c1cn(CC(C)C)nn1	26µM*	6	x	x	x	21µM*
CC(=O)NS(=O)(=O)c1ccc(NC(=O)c2cccn(Cc3ccc(Cl)cc3)c2=O)cc1	-15%	x	x	x	x	-3%
CCOCCCNC(=O)c1c[nH]c2ccc(S(=O)(=O)N(C)c3ccc(Cl)cc3F)cc2c1=O	23µM*	x	x	x	2%	16µM*
NC(=O)Oc1ccc(Cc2ccccc2)cc1	-25%	x	6%	5%	x	u
CCN(CC(=O)Nc1ccc(NC(C)=O)cc1)C(=O)CSC(c1ccccc1)c1ccccc1	u	u	8%	-18%	-8%	-26%
Oc1ccc2c3c1O[C@H]1c4c(c5ccccc5n4Cc4ccccc4)C[C@]4(O)[C@H](C2)N(CC2CC2)CC[C@@]314	12µM*	x	x	x	x	13µM*
CC=CC(C)=CC(C)C(=O)CC(O)CC1CC(=O)NC(=O)C1 (configuration not stated)	8.2µM*	-13	x	x	x	5.8µM*
COC(=O)C1=C(c2ccc(F)cc2OCc2ccccc2)C[C@@H]2CC[C@H]1N2C(=O)N1CCC(O)(c2ccc(Cl)cc2)CC1	u	-53*	-35%	26%	-2%	23µM*
SMILES	TDP1 cell CPT	IL1B secr inh	MCF10A rereplic	SW480 rereplic	Chronic BCR inh	TDP1 cell noCPT
COC[C@H]1OC(=O)c2coc3c2[C@@]1(C)C1=C(C3=O)[C@@H]2CCC(=O)[C@@]2(C)C[C@H]1OC(C)=O	0.92µM*	-101*	u	8%	x	1.8µM*
c1ccc(Nc2ccc(Nc3ccccc3)cc2)cc1	u	-25	-39%	u	u	6.5µM*
CCCCCCCCCC(=O)O[C@H]1CC[C@H]2[C@@H]3CCC4=CC(=O)CC[C@@H]4[C@H]3CC[C@]12C	19%	x	-9%	-4%	x	0%
O=c1[nH]c2ccccc2n1C1CCN(C(c2cc3ccccc3o2)c2nnnn2-c2ccc3c(c2)OCCO3)CC1 (configuration not stated)	u	u	x	x	x	15µM*
O=C(COc1ccc2c(c1)OCO2)Nc1cccc(F)c1	3%	-2	-6%	2%	u	-15%
c1cc2c(cc1C1OC[C@@H]3C(c4ccc5c(c4)OCO5)OCC13)OCO2 (some centres not stated)	-25%	x	x	x	x	u
COc1ccccc1OP(=O)(Nc1ccc(Br)cc1)Oc1ccccc1OC	u	u	22%	23%	u	u
CN1CCCC2(CCN(C(=O)Oc3ccccc3)CC2)C1	14%	x	x	x	x	-5%
CCOc1cc(CNCCc2c[nH]c3ccccc23)cc(Cl)c1OC	8.2µM*	-103*	u	u	u	5.8µM*
CCn1c(C)c(C(=O)Nc2ccc(OC)cc2)c2cc(OC)ccc21	-20%	15	-1%	10%	-4%	u
O=[N+]([O-])c1ccc(OP(=O)(O)Oc2ccc([N+](=O)[O-])cc2)cc1	0%	32	-1%	-4%	x	-10%
CC(=O)O[C@H]1[C@H]2O[C@]23[C@@H]2CC[C@]4(O)C[C@@H](O)CC[C@]4(C)C2CC[C@]3(C)[C@H]1c1ccc(=O)oc1 (some centres not stated)	6.5µM*	u	19%	0%	u	3.7µM*
CC(C)(C)OC(=O)N1CCC(c2c(C(=O)N3CCN(Cc4ccccc4)CC3)cnn2-c2ccc(Cl)cc2)CC1	26µM*	x	x	x	x	21µM*
Cc1ccc(S(=O)(=O)c2nnn3c2nc(N2CCC(C(N)=O)CC2)c2cc(Cl)ccc23)cc1C	21µM*	x	x	x	x	5.2µM*
Cn1nc(C(F)(F)F)c(-c2ccccc2)c1N	6%	x	u	-9%	-4%	-14%
CN1CCN(c2ccc(Cl)cc2N)CC1	-4%	-17	1%	4%	-2%	-25%
OCC1CCCN2CCCCC12 (configuration not stated)	6%	x	x	x	x	-6%

Screens deposited in PubChem BioAssay by National Center for Advancing Translational Sciences (NCATS).
